HTT aggregate: qHTS Multiplex Assay to Identify Dual Action Probes in a Cell Model of Huntington: Aggregate Formation (GFP) | PC12 HttQ103-GFP aggregates, Acumen cytometry, 40 h | Potency, µM (titrated, usually from 46.1 µM), for the others: at the top dose activity change, negative = inhibition, usual class: inhibitors | 220,000 compounds, 1.1% hits | AID 1688, 2009; active = well fitted curve in the direction sought with a large enough effect; inconclusive = small, poorly fitted or top-dose-only effect, or another doubt; inactive = no such curve, though single readings can be large; an effect the other way counts as inactive or inconclusive; also: % is scaled to controls: 0 for no effect and ±100 for the full control effect; nearly all actives have a fitted effect of over 60% in size
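Using laser scanning cytometry, GFP-positive aggregates were counted after lysis of PC12 cells induced with 100 nM tebufenozide to express HTT exon 1 Q103–GFP. Compounds were tested in titration.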
ALDH1A1 block: qHTS Assay for Inhibitors of Aldehyde Dehydrogenase 1 (ALDH1A1) | Purified ALDH1A1, NADH fluorescence, propionaldehyde substrate | Aldehyde dehydrogenase 1A1 (Homo sapiens), P00352 | 220,000 compounds, 7.3% hits | Potency, µM (titrated, usually from 75.3 µM), inactives show at the top dose activity, negative = inhibition, hits mostly inhibitors;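 also: plate controls were no enzyme wells and a reference inhibitor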
HPGD inh: qHTS Assay for Inhibitors of HPGD (15-Hydroxyprostaglandin Dehydrogenase); purified HPGD, NADH fluorescence kinetic, PGE2 substrate; Potency, µM, inactives show at the top dose activity change, negative = inhibition, most hits filed as inhibitors; 150,000 compounds, 4.3% hits; AID 894, 2007; also: % is scaled to controls: 0 for no effect and ±100 for the full control effect
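NADH formation kinetics: reaction with 30 uM PGE2 and 1 mM NAD+ (final), 20 nM enzyme, Tris-HCl pH 8 with Tween 20, after 15 min compound preincubation at room temperature. Fluorescence change, last versus first of five reads.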
HTT cytoprotect: qHTS Multiplex Assay to Identify Dual Action Probes in a Cell Model of Huntington: Cytoprotection (ATP) | PC12 HTT-Q103 induced, cytoprotection, ATP luminescence, 40 h | Potency, µM (top dose mostly 56.4 µM), without a hit: cytoprotection (ATP increase), usual class: activators | 230,000 compounds, 0.14% hits; active = well fitted curve in the direction sought with a large enough effect; inconclusive = small, poorly fitted or top-dose-only effect, or another doubt; inactive = no such curve, though single readings can be large; an effect the other way counts as inactive or inconclusive; also: % of control where 0% means no effect; nearly all actives have a fitted effect of over 45% in size
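Stable PC12 Q103-GFP cells in serum-supplemented, phenol red-free DMEM; induction by tebufenozide at 100 nM final; compound dose series; cell viability quantified luminescently from ATP.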
LMNA splice mod: qHTS Assay for Modulators of Lamin A Splicing | HeLa LMNA splicing GFP/RFP minigene ratio, 48 h | Potency, µM (top dose mostly 46.1 µM), without a hit: at the top dose ratio change, negative = inhibition, most hits filed as inhibitors | 200,000 compounds, 0.01% hits | AID 1487, 2009; active = well fitted inhibition curve with a large enough effect in the signal ratio, with a control signal flat, not every such curve was filed as active; inconclusive = small, poorly fitted or top-dose-only effect, or effect the other way, or a change in a side signal; the % refers to the signal ratio; also: % is scaled to controls: 0 for no effect and ±100 for the full control effect
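S3 HeLa cells stably expressing lamin A-EGFP splicing minigene plus DsRed2, 600 cells/well, 48 h compound exposure at 37C. Laser-scanning cytometry; analysed as GFP (500-530 nm)/RFP (575-640 nm) total intensity ratio; 0.5% DMSO vehicle.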
KDM4E inh: qHTS Assay for Inhibitors of Human Jumonji Domain Containing 2E (JMJD2E); Lysine-specific demethylase 4E (Homo sapiens), B2RXH2; JMJD2E catalytic domain, FDH-coupled NADH fluorescence (FDH is formaldehyde dehydrogenase); Potency, µM (doses to about 57.1 µM), for the others: top-dose activity change, negative = inhibition, usual class: inhibitors; 230,000 compounds, 1.6% hits; AID 2147, 2009;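 also: 0% = wells with enzyme and -100% = buffer wells without enzyme; nearly all actives have a fitted effect of over 50% in size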
Target sequence (B2RXH2 1-337 limits assumed): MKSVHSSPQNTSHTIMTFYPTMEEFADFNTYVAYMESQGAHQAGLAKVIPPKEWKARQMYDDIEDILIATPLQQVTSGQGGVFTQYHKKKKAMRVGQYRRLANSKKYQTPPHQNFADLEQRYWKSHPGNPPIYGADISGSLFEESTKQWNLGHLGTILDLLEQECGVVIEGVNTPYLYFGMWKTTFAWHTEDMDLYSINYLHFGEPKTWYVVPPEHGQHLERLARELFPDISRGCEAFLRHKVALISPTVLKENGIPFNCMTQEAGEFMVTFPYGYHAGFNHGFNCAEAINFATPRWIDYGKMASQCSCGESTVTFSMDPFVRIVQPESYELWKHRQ
Active calls of the source: *; ! = not confirmed by another sample; [ ] = remark or other dose. Compounds with a hit are over-represented: about 9.2% of the library has one in this group of screens. Unless noted, calls follow the shape of the dose curve; as a rule, active = well fitted inhibition curve with a large enough effect (not every such curve was filed as active); inconclusive = small, poorly fitted or top-dose-only effect, or another doubt; inactive = no such curve, though single readings can be large or run the other way. Potency is read from the fitted curve at half-maximal effect.

Screening CC(C)NC(=S)NC(=O)c1ccc(Cl)cc1Cl returned HTT aggregate -14%, ALDH1A1 block inconclusive, HPGD inh -12%, HTT cytoprotect 1%[10 µM], LMNA splice mod -19% and KDM4E inh -3%.
`C=CCn1c(SCC(=O)c2ccc(Cl)cc2)nnc1-c1ccc2c(c1)OCO2` gave HTT aggregate 1%, ALDH1A1 block inconclusive, HPGD inh 8.9µM*, LMNA splice mod inconclusive and KDM4E inh -4%.
Screening N[C@@H](C(=O)O)c1ccc(C(=O)O)cc1 returned ALDH1A1 block -1%, HPGD inh -7%, HTT cytoprotect inconclusive and KDM4E inh inconclusive.
`Cc1cccc(-c2nnc3sc(-c4ccccc4C)nn23)c1` gave HTT aggregate 11µM*, ALDH1A1 block -8%, HPGD inh -25%, HTT cytoprotect -31%[0.074 µM], LMNA splice mod inconclusive and KDM4E inh -7%.
`COc1cc(/C=N/N2C(=O)CSC2=S)cc(Br)c1O` gave HTT aggregate 14%, ALDH1A1 block inconclusive, HTT cytoprotect -8%, LMNA splice mod 3%[46 µM] and KDM4E inh inconclusive.
CN(C)/C=C1\C(=O)N(c2ccc([N+](=O)[O-])cc2)N=C1c1ccccc1 was read as HTT aggregate -13%, ALDH1A1 block 25µM*, HPGD inh -13%, HTT cytoprotect 0%[10 µM], LMNA splice mod inconclusive and KDM4E inh -6%.
`Cc1ccc(-c2nn(-c3ccccc3)cc2CNCc2ccccc2)cc1` gave HTT aggregate inconclusive, ALDH1A1 block 22µM*, HTT cytoprotect -39%, LMNA splice mod inconclusive and KDM4E inh -29%.
Screening CCc1cc2ccc(OC)cc2nc1SCC(=O)NNC(=O)c1ccco1 returned HTT aggregate 8%[9.22 µM], ALDH1A1 block 6.3µM*, HTT cytoprotect -2%[10 µM], LMNA splice mod -15%[46 µM] and KDM4E inh -12%.
CN(C)c1ccc(/C=N\NC(=O)c2csnn2)cc1 was read as HTT aggregate 9%, ALDH1A1 block 1µM*, HPGD inh -17%, HTT cytoprotect -44%, LMNA splice mod -7% and KDM4E inh -21%.
For COCCNC(=O)c1nn2cccnc2c1Cl the results were HTT aggregate -3%, ALDH1A1 block 4%, HPGD inh inconclusive, HTT cytoprotect 19%, LMNA splice mod 14% and KDM4E inh -5%.
Cc1ccc(N2CCN(C(=O)c3noc4c3COc3ccc(C)cc3-4)CC2)c(C)c1 was read as LMNA splice mod 14%[46 µM].
CN(C)C(=O)c1ccc(-c2nnc(NCc3ccccc3)c3ccccc23)cc1 was read as HTT aggregate inconclusive, ALDH1A1 block inconclusive, HPGD inh 2.5µM*, HTT cytoprotect 22%[10 µM], LMNA splice mod -5% and KDM4E inh -17%.
O=C(Oc1ccc(N(Cc2cccs2)C2=NS(=O)(=O)c3ccccc32)cc1)c1ccccc1Cl was read as HTT aggregate 0%, ALDH1A1 block inconclusive, HPGD inh -21%, HTT cytoprotect -8%[10 µM], LMNA splice mod 1% and KDM4E inh 24%.
COc1ccc(NC(=O)C2=C(C)Nc3c(C(=O)Nc4ccc(C)cc4)cnn3C2c2cccc(Cl)c2)cc1 (stereo not given) was read as LMNA splice mod -19%[46 µM].
Screening CCOC(=O)CC(=O)CSc1n[nH]c(=O)[nH]c1=O returned HTT aggregate 28%[9.22 µM], HTT cytoprotect 37%[10 µM] and KDM4E inh -6%.
CCC(O)CNC(=O)NC(=C(Cl)Cl)c1ccc(C)c(F)c1 (stereo not given) was read as HTT aggregate inconclusive, ALDH1A1 block 3.5µM*, HPGD inh -14%, HTT cytoprotect 36%[1.9 µM], LMNA splice mod inconclusive and KDM4E inh 5%.
Screening COc1ccc(N(CC(=O)O)N=O)cc1 returned ALDH1A1 block -2%[13.5 µM], HPGD inh -6% and HTT cytoprotect -14%[10 µM].

Screening results as filed in PubChem.
